A number with no mark means an inactive call. Records with an inconclusive call do not appear. Where a call stands in place of a potency, no number is given. Activity calls are given as the source filed them. Unless noted, calls follow the shape of the dose curve; as a rule, active = well fitted curve in the direction sought with a large enough effect; inconclusive = small, poorly fitted or top-dose-only effect, or another doubt; inactive = no such curve, though single readings can be large; an effect the other way counts as inactive or inconclusive.
Experiments:
[1] = target: Mitogen-activated protein kinase 10 (Mus musculus) (UniProt Q61831); assay: JNK3 AlphaScreen Assay (AID 530; active = well fitted curve in either direction with a large enough effect, not every such curve was filed as active;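 also: kinase came from lysate of stimulated human HepG2 cells; signal reports phosphorylation of biotinylated GST-cJun 1-79 at Ser73 with 10 µM ATP; series mostly up to about 57 µM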)
Procedure, shortened: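 qHTS format: compounds tested as titrations against IL-1beta/TNF-alpha-activated HepG2 lysate JNK3 with biotin-GST-cJun substrate and 10 uM ATP at room temperature. Loss of anti-phospho-cJun AlphaScreen signal indicates inhibition.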

[2] = target: 3',5'-cyclic-AMP phosphodiesterase 4B (Homo sapiens) (UniProt Q07343); assay: qHTS Assay for Inhibitors of PDE-IV (AID 607; active = well fitted activation curve with a large enough effect in the main read-out, with a control signal flat, not every such curve was filed as active)
Procedure, shortened: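 The readout is membrane depolarisation from a cAMP-sensing CNG channel, detected with a potential dye at ex 535/em 590. Cells were HEK293-derived (endogenous PDE-IV) at 1000 cells/well, titrated up to 22.9 uM final.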

[3] = target: Cytochrome P450 3A4 (Homo sapiens) (UniProt P08684); assay: qHTS Assay for Activators of Cytochrome P450 3A4 (AID 885); also: nearly all actives have a fitted effect of over 65% in size
Procedure, shortened: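 Steps: enzyme/substrate mix dispensed; compound added, 10 min RT; NADPH regeneration solution added, 60 min RT; luciferin detection buffer stops reaction; 20 min later luminescence measured.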

[4] = target: DNA dC->dU-editing enzyme APOBEC-3G (Homo sapiens) (UniProt Q9HC16); assay: qHTS for inhibitors of Vif-A3G interactions: Validation (AID 588379)
Procedure, shortened: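 HeLa cells stably expressing Vif and A3G-eYFP, 700 cells/well, incubated overnight at 37 deg C, then exposed to compound overnight at 37 deg C. Inhibition of Vif-mediated degradation read as increased yellow fluorescence (Ex 488/Em 500-530) by laser-scanning cytometry.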

[5] = test system: Zika virus NS2B-NS3 protease; assay: Primary screen GU AMC qHTS for Zika virus inhibitors (AID 1347154); also: nearly all actives have a fitted effect of over 70% in size
Procedure, shortened: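 Unlinked Zika NS2B hydrophilic domain–NS3 protease complex at 25 nM in 10 mM Tris-HCl pH 8.0, 0.01% Tween 20, with an AMC peptide substrate. Fluorescence change (340/450 nm) over 15 min at room temperature, normalized to controls, fitted to 4-parameter Hill.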

[6] = Primary qHTS for small molecule stabilizers of the endoplasmic reticulum resident proteome: Secreted ER Calcium Modulated Protein (SERCaMP) assay (AID 1508630)
Procedure, shortened: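 GLuc-SERCaMP-expressing SH-SY5Y cells, pretreated 16 h with compound, are challenged with thapsigargin to empty ER calcium stores; after 4 h, coelenterazine is added directly to the medium and luminescence is imaged.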

[7] = target: Cytochrome P450 3A4 (Homo sapiens) (UniProt P08684); assay: qHTS Assay for Inhibitors and Substrates of Cytochrome P450 3A4 (AID 884); also: nearly all actives have a fitted effect of over 50% in size; also: potency is read from the fitted curve at half-maximal effect
Procedure, shortened: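 20 nM human CYP3A4 with 25 uM Luciferin-PPXE (at KM) in 200 mM KPO4, preincubated 10 min with compound; NADPH regeneration started a 60 min RT reaction. Luciferin detected by luminescence, normalized to 57 uM ketoconazole as full inhibition.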

[8] = target: Glucocorticoid receptor (Homo sapiens) (UniProt P04150); assay: GR-GFP Redistribution (AID 450;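 active = compounds whose dose series gives a full or clear partial fitted curve of increased nuclear translocation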; also: potency is read from the fitted curve at half-maximal effect); conditions: U2OS GR-GFP nuclear translocation, laser cytometry, 2 h
[9] = target: Glucocorticoid receptor (Homo sapiens) (UniProt P04150); assay: GR-EFC Redistribution (AID 451; calls by dose curve; also: potency is read from the fitted curve at half-maximal effect); conditions: CHO-K1 GR-EFC translocation, beta-gal luminescence, 2 h
Procedure, shortened: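 CHO-K1 cells expressing nuclear EA and GR-ED fragments of b-gal; compounds titrated up to 46 uM final, 2 h at 37 C. GR nuclear translocation read as complemented b-gal luminescence after 1 h RT detection.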

[10] = target: Cytochrome P450 2C19 (Homo sapiens) (UniProt P33261); assay: qHTS Assay for Inhibitors and Substrates of Cytochrome P450 2C19 (AID 899); also: potency is read from the fitted curve at half-maximal effect; nearly all actives have a fitted effect of over 60% in size
Procedure, shortened: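 5 nM human CYP2C19 with 10uM Luciferin-H EGE (at KM) in 50mM KPO4, compound preincubated 10 min at 37C, then NADPH regeneration for 60 min at 37C. Luciferin read by luminescence after detection reagent; normalized to 57uM ketoconazole as full inhibition.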

Cytochrome P450 3A4 (Homo sapiens), sequence (P08684 whole entry, looked up): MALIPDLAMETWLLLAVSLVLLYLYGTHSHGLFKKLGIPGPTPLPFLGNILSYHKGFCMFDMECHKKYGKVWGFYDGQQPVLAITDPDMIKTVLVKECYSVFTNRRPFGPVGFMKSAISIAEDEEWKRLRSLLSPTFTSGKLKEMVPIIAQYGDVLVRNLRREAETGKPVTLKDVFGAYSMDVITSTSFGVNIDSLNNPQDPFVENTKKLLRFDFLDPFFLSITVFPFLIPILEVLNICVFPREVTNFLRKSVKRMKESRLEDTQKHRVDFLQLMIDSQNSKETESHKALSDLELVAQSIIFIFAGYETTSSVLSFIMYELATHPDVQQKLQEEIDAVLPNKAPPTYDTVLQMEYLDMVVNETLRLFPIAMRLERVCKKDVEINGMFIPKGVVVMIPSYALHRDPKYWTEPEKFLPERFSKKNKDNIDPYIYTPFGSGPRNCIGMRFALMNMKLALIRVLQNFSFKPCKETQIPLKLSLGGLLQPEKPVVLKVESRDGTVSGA
Glucocorticoid receptor (Homo sapiens), sequence (P04150 whole entry, looked up, the tested form may be a part): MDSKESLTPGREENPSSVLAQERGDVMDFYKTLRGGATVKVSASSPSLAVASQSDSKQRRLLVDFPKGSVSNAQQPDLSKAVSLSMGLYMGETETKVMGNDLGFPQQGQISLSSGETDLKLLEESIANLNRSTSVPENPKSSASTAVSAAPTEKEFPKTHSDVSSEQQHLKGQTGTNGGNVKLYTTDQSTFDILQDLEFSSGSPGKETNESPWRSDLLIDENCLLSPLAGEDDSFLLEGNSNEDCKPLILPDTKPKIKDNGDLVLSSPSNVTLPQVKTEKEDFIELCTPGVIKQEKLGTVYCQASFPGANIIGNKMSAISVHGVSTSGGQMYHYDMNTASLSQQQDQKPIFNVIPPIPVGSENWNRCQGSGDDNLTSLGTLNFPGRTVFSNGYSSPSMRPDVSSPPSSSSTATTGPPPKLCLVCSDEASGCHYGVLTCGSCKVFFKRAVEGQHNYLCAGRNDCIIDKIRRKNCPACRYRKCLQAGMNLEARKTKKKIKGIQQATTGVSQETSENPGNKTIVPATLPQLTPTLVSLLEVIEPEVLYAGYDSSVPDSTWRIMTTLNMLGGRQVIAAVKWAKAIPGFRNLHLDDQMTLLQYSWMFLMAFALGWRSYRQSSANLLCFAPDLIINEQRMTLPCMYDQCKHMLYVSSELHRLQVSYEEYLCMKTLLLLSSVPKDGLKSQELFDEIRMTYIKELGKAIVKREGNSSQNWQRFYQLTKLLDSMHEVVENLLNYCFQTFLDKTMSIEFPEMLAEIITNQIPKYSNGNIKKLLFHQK
DNA dC->dU-editing enzyme APOBEC-3G (Homo sapiens), sequence (Q9HC16 whole entry, looked up): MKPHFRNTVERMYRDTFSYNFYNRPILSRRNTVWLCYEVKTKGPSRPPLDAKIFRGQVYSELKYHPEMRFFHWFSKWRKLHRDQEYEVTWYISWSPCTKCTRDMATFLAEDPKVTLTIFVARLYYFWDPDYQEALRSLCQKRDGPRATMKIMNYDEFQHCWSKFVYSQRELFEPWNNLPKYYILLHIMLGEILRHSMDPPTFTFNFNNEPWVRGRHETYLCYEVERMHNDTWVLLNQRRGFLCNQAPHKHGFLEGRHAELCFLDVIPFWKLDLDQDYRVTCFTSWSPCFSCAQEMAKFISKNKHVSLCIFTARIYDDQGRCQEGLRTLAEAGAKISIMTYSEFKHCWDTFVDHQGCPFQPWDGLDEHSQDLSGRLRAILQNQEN
3',5'-cyclic-AMP phosphodiesterase 4B (Homo sapiens), sequence (Q07343 whole entry, looked up): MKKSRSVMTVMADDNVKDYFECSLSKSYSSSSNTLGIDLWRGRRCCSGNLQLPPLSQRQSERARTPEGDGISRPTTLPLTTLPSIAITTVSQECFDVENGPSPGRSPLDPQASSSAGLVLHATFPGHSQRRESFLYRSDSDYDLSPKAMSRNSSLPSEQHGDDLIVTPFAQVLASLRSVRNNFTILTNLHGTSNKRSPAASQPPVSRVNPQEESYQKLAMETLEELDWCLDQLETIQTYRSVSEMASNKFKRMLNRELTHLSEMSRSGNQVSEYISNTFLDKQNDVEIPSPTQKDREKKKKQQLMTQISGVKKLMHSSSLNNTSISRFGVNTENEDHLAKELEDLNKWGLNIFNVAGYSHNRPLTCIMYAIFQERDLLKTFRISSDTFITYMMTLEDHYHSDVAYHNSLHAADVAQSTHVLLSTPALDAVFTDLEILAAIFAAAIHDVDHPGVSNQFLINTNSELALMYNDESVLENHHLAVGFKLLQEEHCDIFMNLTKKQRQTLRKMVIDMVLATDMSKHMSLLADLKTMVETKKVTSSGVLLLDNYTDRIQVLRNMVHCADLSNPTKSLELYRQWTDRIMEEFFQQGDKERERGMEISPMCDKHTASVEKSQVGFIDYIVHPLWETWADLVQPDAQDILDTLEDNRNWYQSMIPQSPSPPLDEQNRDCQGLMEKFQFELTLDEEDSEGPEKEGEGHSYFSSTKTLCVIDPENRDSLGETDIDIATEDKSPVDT
Cytochrome P450 2C19 (Homo sapiens), sequence (P33261 whole entry, looked up): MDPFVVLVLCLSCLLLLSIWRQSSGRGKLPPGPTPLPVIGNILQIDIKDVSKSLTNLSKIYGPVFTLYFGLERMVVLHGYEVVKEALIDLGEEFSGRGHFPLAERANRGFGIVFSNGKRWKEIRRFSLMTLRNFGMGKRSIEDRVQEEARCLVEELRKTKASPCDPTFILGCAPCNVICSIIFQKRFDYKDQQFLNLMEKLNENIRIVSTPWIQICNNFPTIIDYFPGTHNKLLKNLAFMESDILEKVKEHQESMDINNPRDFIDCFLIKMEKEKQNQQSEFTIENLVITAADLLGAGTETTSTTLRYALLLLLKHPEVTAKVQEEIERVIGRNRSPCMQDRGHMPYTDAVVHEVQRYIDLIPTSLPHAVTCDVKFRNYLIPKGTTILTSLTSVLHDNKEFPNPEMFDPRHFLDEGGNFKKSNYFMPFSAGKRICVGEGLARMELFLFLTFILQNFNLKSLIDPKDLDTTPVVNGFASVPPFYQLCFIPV

Row | SMILES | Potency [1] | Potency [2] | Potency [3] | Potency [4] | Potency [5] | Potency [6] | Potency [7] | Potency [8] | Potency [9] | Potency [10]
1 | CCN(CC)C[C@@H]1CCCCN1CC(=O)N1c2ccccc2C(=O)Nc2cccnc21 | inactive | inactive | inactive | inactive | inactive | inactive | – | – | – | –
2 | CC(=O)N(OCc1ccccc1)[C@@H]1c2cc(C#N)ccc2OC(C)(C)[C@H]1O | – | – | inactive | – | inactive | inactive | 15.8 µM (active) | – | – | –
3 | CC(=O)N(O)[C@@H]1c2cc(C#N)ccc2OC(C)(C)[C@H]1O | – | – | – | – | inactive | inactive | inactive | – | – | –
4 | Cc1cc(C)c(S(=O)(=O)Nc2cccc(C(F)(F)F)c2)c(C)c1 | inactive | – | inactive | inactive | inactive | inactive | – | > 46 µM | > 46 µM | 3.16 µM (active)

Source: PubChem BioAssay (NCATS)
